NPC1 prom act – NPC1 promoter activation; Huh7 NPC1 promoter luciferase reporter, 24 h; Potency, µM (titrated, usually from 9.22 µM), without a hit: at the highest dose activation, usual class: activators; 2.4% of 320,000 active; AID 485313; further: % of control where 0% means no effect; nearly all actives have a fitted effect of over 60% in size
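Luciferase expression driven by the NPC1 promoter was measured in stably transfected Huh7 cells after a 24 h compound incubation, using a luciferase reagent and a luminescence read.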
FLuc modulator – counter-screen for miR-21 project: firefly luciferase inhibitors or activators; 6.9% of 360,000 active; purified FLuc, Km substrates, luminescence inhibition; P08659; Potency, µM (titrated, usually from 57.5 µM), inactives show top-dose activity change, negative = inhibition, actives largely listed as inhibitors;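 further: plate controls were vehicle for no effect and reference inhibitor for full effect; nearly all actives have a fitted effect of over 55% in size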
Target sequence (P08659 whole entry, looked up): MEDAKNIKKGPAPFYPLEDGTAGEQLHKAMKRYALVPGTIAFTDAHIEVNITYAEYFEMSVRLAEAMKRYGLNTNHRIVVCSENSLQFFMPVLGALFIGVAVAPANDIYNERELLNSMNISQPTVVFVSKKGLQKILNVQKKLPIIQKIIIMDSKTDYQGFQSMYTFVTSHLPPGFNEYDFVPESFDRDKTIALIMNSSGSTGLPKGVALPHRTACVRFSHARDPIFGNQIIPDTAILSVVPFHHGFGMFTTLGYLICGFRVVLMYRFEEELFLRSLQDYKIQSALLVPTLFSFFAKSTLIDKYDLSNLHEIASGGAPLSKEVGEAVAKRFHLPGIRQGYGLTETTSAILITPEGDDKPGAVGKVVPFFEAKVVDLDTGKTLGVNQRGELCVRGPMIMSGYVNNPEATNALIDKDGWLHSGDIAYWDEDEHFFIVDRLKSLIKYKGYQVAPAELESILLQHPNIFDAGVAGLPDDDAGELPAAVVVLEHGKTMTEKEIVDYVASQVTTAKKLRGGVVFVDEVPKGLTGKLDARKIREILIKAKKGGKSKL
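Purified P. pyralis luciferase, 10 nM final, with Km-level 10 uM D-luciferin and 10 uM ATP in 50 mM Tris acetate pH 7.5, 10 mM Mg acetate, 0.01% Tween-20, 0.05% BSA; 6-point qHTS titration about 60 µM downward; luminescence read.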
p53 reactivator – re-activators of mutant p53. Potency, µM (titrated, usually from 92.2 µM), without a hit: at the top dose activity change, positive = activation, hits mostly activators. 0.063% of 320,000 active. H1299 p53-A138V BP100-luciferase reporter, luminescence, 24 h; further: % of control where 0% means no effect; nearly all actives have a fitted effect of over 45% in size
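p53-null H1299 cells stably carrying temperature-sensitive p53-A138V and a BP100-luciferase reporter were pinned with compounds (4-point, 1:5 series) and held 24 hrs at 37 deg C. Luminescence was read 10 min after detection reagent.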
ELG1 genotoxic – genotoxicity induction in ELG1-luciferase HEK293T cells; HEK293T ELG1-luciferase reporter, luminescence, 16 h; Potency, µM (series often up to 46 µM), inactives show top-dose activity change, positive = activation, most hits filed as activators; AID 504466; 1.3% of 330,000 active; further: % of control where 0% means no effect; nearly all actives have a fitted effect of over 60% in size
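Reporter readout depends on ELG1 protein level, which increases with genetic stress. After 16 hr compound exposure at 37 °C, luciferase activity was quantified using ONE-Glo.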
Rab9 promoter act – Rab9 promoter activation; Huh7 Rab9 promoter-luciferase reporter, luminescence, 24 h; Potency, µM (top dose mostly 9.22 µM), for the others: top-dose activation, negative = inhibition, usual class: activators; 2.8% of 320,000 active; further: % of control where 0% means no effect; nearly all actives have a fitted effect of over 60% in size
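Stable Rab9-luc Huh7, 1500 cells/well, 2 h settle; cmpd in DMSO, 24 h, 37 °C/5% CO2; luciferase reagent 10 min RT; luminescence.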
SMN2 splice up – SMN2 splice variant enhancement. Potency, µM (top dose mostly 46.1 µM), without a hit: top-dose activity change, positive = activation, most hits filed as activators. HEK293 SMN2-luciferase splicing reporter, luminescence, 30-36 h. 2.8% of 210,000 active. AID 1458; further: % of control where 0% means no effect; nearly all actives have a fitted effect of over 55% in size
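HEK293 cells carry an SMN2 […]–luciferase reporter in which exon 7 inclusion puts luciferase in frame. Cells were plated 10-12 h before compound addition, then incubated 30-36 h at 37C. ONE-Glo luminescence was read; sodium butyrate at 4.5 mM final served as control.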
An asterisk follows results filed as active; ? = inconclusive; · = no result given; [ ] = another dose, or the depositor's remark. Most compounds without a hit are left out; they make up all but 7.3% or so of the library. The call rests on the fitted dose curve; in most records, active means well fitted curve in the direction sought with a large enough effect; inconclusive means small, poorly fitted or top-dose-only effect, or another doubt; inactive means no such curve, though single readings can be large; an effect the other way counts as inactive or inconclusive. Potency means the concentration at half of the fitted maximal effect.

SMILES	NPC1 prom act	FLuc modulator	p53 reactivator	ELG1 genotoxic	Rab9 promoter act	SMN2 splice up
NCCOc1ccccc1-c1ccccc1	-2.3%	5.9%	-3.8%	0.2%	4.47µM*	25.0%
Cc1cc(-c2cc(C)c(O)c(C(C)(C)C)c2)cc(C(C)(C)C)c1O	·	·	·	·	·	-8.6%[9.22 µM]
O=C(NCCc1ccccc1)c1ccc(CSc2nc3cccnc3n2Cc2ccc(F)cc2)cc1	·	-11.4%	·	·	·	·
N/C(=N\OC(=O)c1cc([N+](=O)[O-])ccc1Cl)c1cccnc1	-2.6%	-7.9%	?	?	-0.5%	·
O=C1CCCC/C1=C/Nc1ccc2c(c1)OCO2	2.82µM*	10.7µM*	?	?	3.55µM*	?
CCOc1ccc(NC(=O)CNc2ccc(C)cc2Cl)cc1	-1.1%	9.53µM*	2.6%	2.1%	-4.6%	-7.7%
COc1ccc(OCC(=O)Nc2cccc(-c3nc4ccccc4[nH]3)c2)cc1	?	9.53µM*	?	-1.9%	29.9%	?
CN(C)c1ccc(C(CNS(=O)(=O)c2ccc([N+](=O)[O-])cc2)N2CCOCC2)cc1 (centres undefined)	-1.7%	5.4%	-0.9%	2.7%	1.6%	·
COc1ccc(OCC(=O)Nc2ccc3c(c2)CCC3)cc1	-5.6%	·	17.8%	-0.9%	15.8%	·
COc1ccc(C2=CC(c3cc(Br)ccc3F)n3c(nc4ccccc43)N2)cc1 (centres undefined)	·	4.26µM*	·	·	·	·
CCOC(=O)c1[nH]c(C)c(CCC(=O)Nc2cccc(C(F)(F)F)c2)c1C	·	3.9%	·	·	·	·
O=C(O)c1cc(N=Cc2c(O)c3ccccc3oc2=O)ccc1O	-3.2%	7.57µM*	-0.8%	-6.6%	-4.6%	·
Cc1ccc(-c2nc(CS(=O)(=O)CC(=O)Nc3ccc(Br)cc3F)c(C)o2)cc1	·	-2.6%	·	·	·	-1.0%
O=C1CCCC/C1=C/Nc1ccc(C(=O)O)cc1	24.7%	12µM*	9.8%	9.9%	?	-27.3%
Cc1cccc(NC(=O)c2cnc3n(c2=O)CCS3)c1	3.55µM*	12µM*	?	?	3.55µM*	11.2µM*
Cc1ccc2nc(CSc3nc(C)ccc3C#N)[nH]c2c1	?	0.536µM*	?	11.4%	0.562µM*	2.51µM*
CCCOc1ccc(C(=O)Nc2cccc(NC(=O)c3ccc(Cl)cc3Cl)c2)cc1	·	-0.7%	·	·	·	-23.1%
Cc1cc(C)n(-c2nc(C)c(C)c(=O)n2CC(=O)Nc2ccc(OC(F)(F)F)cc2)n1	·	1.9%	·	·	·	·
Cc1ccc(-n2ncc3c(NCc4cccnc4)ncnc32)cc1C	2.24µM*	4.78µM*	?	9.2µM*	?	·
CCCc1nnc(NC(=O)CC(=O)Nc2ccccc2C(=O)O)s1	24.3%	19µM*	-0.2%	0.9%	-1.1%	-10.6%
CCc1ccc(-c2nc(SCC(=O)c3c(N)n(C4CC4)c(=O)[nH]c3=O)n[nH]2)cc1	14.3%	2.13µM*	?	-0.6%	26.9%	·
O=C(/C=C/c1ccccc1)Nc1nc2n(n1)C(c1ccc(F)cc1)C=C(c1ccccc1)N2 (centres undefined)	·	-7.5%	·	·	·	·
COc1ccc(OC)c(NC(=O)CSc2nnnn2-c2ccc3c(c2)OCO3)c1	-4.9%	-1.9%	16.0%	10.8%	-4.8%	35.5µM*
CCc1ccc(-c2nc(-c3cc4ccccc4oc3=O)sc2C)cc1	·	-3.0%	·	·	·	·
CN1CCN(c2ccc(NC(=O)c3sc4ccccc4c3Cl)cc2)CC1	2.51µM*	1.9µM*	?	?	1µM*	3.2%
SMILES	NPC1 prom act	FLuc modulator	p53 reactivator	ELG1 genotoxic	Rab9 promoter act	SMN2 splice up
O=C(Nc1cccc(Cl)c1)c1ccc2nc(Cc3ccccc3)oc2c1	·	-11.7%	·	·	·	·
CNC(=O)C1=C(C)Nc2nc3ccccc3n2C1c1ccc(F)cc1 (centres undefined)	-2.7%	1.2%	2.4%	0.7%	12.2%	·
Cc1ccc(NC(c2cccc(Cl)c2)c2nnc(-c3ccccc3)o2)cc1F (centres undefined)	·	-2.0%	·	·	·	-4.3%
CN(C)CCCN=c1c2ccccc2n(C)c2[nH]c(=O)n(C)c(=O)c12	·	·	·	·	·	-28.2%[9.22 µM]
O=C(COc1ccccc1)Nc1cccc(-c2nnc(-c3ccccc3)o2)c1	?	12µM*	2.5%	-8.5%	28.2%	?
C[C@@H](SCc1ccccc1)C(=O)O	·	·	·	·	·	-6.4%[9.22 µM]
Cc1nn(-c2ccccc2)c2sc(-c3nnc(SCC(=O)O)o3)cc12	1.8%	?	3.4%	15.3%	?	-16.7%
COCCNC(=O)c1ccc2c3n(nc2c1)-c1ccc(Cl)cc1CO3	1.41µM*	8.49µM*	5.8%	?	3.55µM*	·
c1ccc(OCCCc2nc(-c3ccncc3)no2)cc1	-2.1%	1.0%	19.4%	2.2%	-0.3%	13.5%
CCc1ccc(Oc2c(C(F)(F)F)oc3c(CN4CCCC(C)C4)c(O)ccc3c2=O)cc1 (centres undefined)	·	1.7%	·	·	·	7.2%
Cn1nnnc1SCCCNCc1ccccc1OCc1ccc(Cl)cc1	·	-1.8%	·	·	·	·
CN(C)CCN(CC1CCCN(Cc2ccccc2F)C1)C(=O)c1ccc(F)cc1 (centres undefined)	-3.2%	-2.1%	20µM*	2.0%	-0.6%	·
CCOc1ccc(NC(=O)c2nnn(CC(=O)Nc3ccccc3OC)c2N)cc1	18.0%	2.69µM*	0.8%	5.6%	19.3%	-1.3%
CN(CCO)c1c2c(nc3cc(-c4cccc(F)c4)nn13)CCCC2	3.55µM*	23.9µM*	?	?	3.55µM*	23.3%
Cc1ccc(N2CCN(C(=O)N3CCOCC3)CC2)cc1C	-1.4%	-0.6%	0.8%	0.6%	-0.3%	·
COc1cccc(-c2nc3ccccc3c(=O)o2)c1	12.3%	4.78µM*	?	?	8.7%	-13.2%
COc1ccc(CNC(=O)CCC2N=C3c4ccccc4N=C(SCc4ccc(F)cc4)N3C2=O)cc1 (centres undefined)	·	-7.7%	·	·	·	·
COc1cc(-c2noc(-c3ccccc3C(=O)NCc3ccco3)n2)cc(OC)c1OC	0.2%	-2.2%	-13.2%	-19.8%	-4.6%	29.9%
O=[N+]([O-])CC(=Nc1ccc(F)cc1)N/N=C\c1oc(O)c2ccccc12	?	15.1µM*	8.8%	6.9%	29.6%	·
O=C(/C=C/c1ccc(F)cc1)OCC(=O)c1ccc[nH]1	10.3%	?	?	6.3%	15.5%	·
CN1CCN(C(=O)/C=C/c2ccc(Cl)c(Cl)c2)CC1	20.8%	1.3%	?	16.4%	21.1%	·
Cc1cc(C)n2cc(CSc3nc4cc(Cl)ccc4o3)nc2n1	0.7%	-1.5%	-23.7%	1.8%	1.5%	-15.6%
CCOc1ccc(/C=C/c2nc(C#N)c(N3CCCCC3)o2)cc1	·	1.7%	·	·	·	-2.3%
Cc1cccc(N2CCN(CCCNC(=O)c3sc4ncccc4c3-n3cccc3)CC2C)c1 (centres undefined)	·	1.4%	·	·	·	·
O=C(Nc1cccc(NC(=O)c2ccc(Cl)cc2Cl)c1)c1cccnc1	-4.9%	13.5µM*	8.8%	-9.4%	-4.6%	·

Screening results as filed in PubChem.
